Data: the supplement of paper PMC11417369
In all, about 25,000 sequences were measured (“ln(normalized median fluorescence intensity)”: median about 7.1, highest 2% from about 10 on). This is one part of a sample in which the highest values are shown more often than they occur.

What follows are sequences tested on PfSIP2 AP2 domain 1 (GST-tagged) (assay: gcPBM binding intensity (ln(normalized median fluorescence intensity)); higher = stronger DNA binding).
Method in brief: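 Each value is the highest Masliner-normalised natural-log median intensity across replicate spots of either orientation of a probe. The probes were primer-extended double-stranded 36-bp intergenic genomic sequences on an Agilent 4 × 180k array, alongside negative controls, exposed for 1 h to GST-tagged P. falciparum DNA-binding domains expressed in E. coli. Bound protein was picked up with Alexa488 anti-GST antibody and scanned at 488 nm.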

Row | Sequence | gcPBM binding intensity (ln)
1 | TAAATTATAACGTGCACACATATTTAAAATGAAATG [CACACA_site2820] | 10.3
2 | TATGTGCACCCATGTACATGCGGACATATGTTATAT [TGCATGCA_site383] | 12
3 | TTATTTTCTTTCTATGCACACGCACGTATTTGCCCA [CACACA_site9104] | 7.91
4 | ATATATAACGGGCACACACACATTTACGTATGAATA [CACACA_site1833] | 7.39
5 | ATTTTTTTTTTTTTATGTACATATTAAAAAAAATAT [XGTACX_site1829] | 7.01
6 | GTAGACATTATAATGGTGCAAAAAAATTAACAAAAA [GTGCAC_site9891] | 10.5
7 | ACTAATAACAAAAGCTTGCACTTTTTTTTTCCTAAT | 7.82
8 | TATAAATTAAAATGTGTGCACTAAATTGAAATAGAA | 10.7
9 | TTTGAAAAGTATGAGGTGCAAAAAATGTAATGAAAT | 10.2
10 | TGAGCACAAATACAGGTGCATATAAAATATATGACG | 10.5
11 | AAAGAAATATATACAAAAATATGAACAATTTATTAT [XGTACX_negctrl_site78] | 6.81
12 | TGTGCCCAAAATTATGCACACACCTAAAATTAATTT [CACACA_site2914] | 7.79
13 | TATTTTTTTTGTTAGGTGCATTTACATTTATTTTTA | 9.93
14 | ATGAGTGCACAAATATATATATATATATATATATAT [CACACA_negctrl_site404] | 11.6
15 | TGTAATATATGTATTGCACACCTATAACCATTATTT [CACACA_site8422] | 7.17
16 | TACAGATACGGACACACACACACACCCAGACAAAAA [CACACA_site4432] | 7.54
17 | GAAAATATTAAATGAAGTACAATATTTATGTTACTT [XGTACX_site8737] | 6.71
18 | ATAAACATATAAAAAGTGCATATTCATATATCTACT | 8.7
19 | GAAAGAAGCATAAATGTACACACATATTTATATATT [CACACA_site8368] | 7.04
20 | CATGCCGTTAAATTATGTACTTATTATTTTAATATG [XGTACX_site4209] | 7.03
21 | AATGTACACGCACCCACACACAAACAAATATAAATA [CACACA_site7319] | 10.3
22 | ATAGTTTAATTTATATGTACATATAATATTGATTTG [XGTACX_site7520] | 7.29
23 | AAAAAAAAAAAAAAAAAAATATATTATATATATATA [XGTACX_negctrl_site467] | 9.19
24 | AATATAATATAATGCACACATAAAAAAAAAAAAAAA [CACACA_site304] | 7.47
25 | AATTGAATAAATTAAACATGCACAGATGTTCTATTT [TGCATGCA_site692] | 6.89

Row | Sequence | gcPBM binding intensity (ln)
26 | GACAATATTAAAACATGTACATGCATTTTATGAATA [XGTACX_site553] | 7.05
27 | AAGAACAAATATGAGGTGCAACACAATATATTATTA [GTGCAC_site9965] | 10.5
28 | ATATTATATTATTAATGTACATATATATAATTTTAA [XGTACX_site4974] | 7.05
29 | AAATGTTGAAAAATATGTACATATTATATATATTAT [XGTACX_site1165] | 7.1
30 | GAAGTAGATGGAAAAGTGCACTGTAATGGTTATATT | 10.3
31 | GACTGAACAACATAATGTACATTTATAAGTATATAT [XGTACX_site3813] | 7.15
32 | ATATGTATGTATTTATTATTGTGCATTGTATTTATA [CACACA_negctrl_site664] | 7.44
33 | TAAATTTTTAAATACACACATACACCCATACAGACA [CACACA_site548] | 7.51
34 | TTGTTATTCCACCGTTGTACAGTTATATACATACAC [XGTACX_site8296] | 7.31
35 | CAAATATGTCTTATTCGTACACATATATATATATAT [XGTACX_site8817] | 9.64
36 | ACATACATATGTAAATGTACAAAATATCCATAGATT [XGTACX_site2782] | 6.81
37 | TCAATATATATAAGAAGTACATGTGAATGAAAAAAA [XGTACX_site1674] | 7.14
38 | AATGACTACATAATAGTGCAATATTAAAGAAAATTA | 8.55
39 | TTTTATATTCCACAAAAAATTATATAATAATAGAAC [CACACA_negctrl_site1741] | 7.26
40 | GATAAATAATAATAAGGTACACATAAAATATTCCTT [XGTACX_site2963] | 6.86
41 | CCGTATATTTTATATAGTACTCATCATATATTTTTA [XGTACX_site5560] | 6.96
42 | AAATATAATATACAAAGTACTTTTTCATCTTATATA [XGTACX_site8771] | 6.84
43 | AAAAAAAAAAAAAGTGCACACATAAAAATATGATCT [CACACA_site8090] | 11.2
44 | TTAATTTATAAAAACACACACAGGTAAAAAGGTGCA [CACACA_site1177] | 9.31
45 | AAATATAATTAATGATGTACACTTATAGATATTGAT [XGTACX_site8435] | 7.09
46 | ATATATATATATGTAGTGCATTTTATATATAATATT | 9.01
47 | TAGTTAACAAATAATGCACACAAATGGATAAAATTA [CACACA_site9240] | 7.83
48 | CATTATGTACAAAAAGTGCAATATATATTAACACTG | 8.23
49 | ATGAAATTTATATCATGTACATACAAGAGAAAAAAA [XGTACX_site3326] | 7
50 | ATTATATATAATATAGTGCATGTAAAAAATAAAACA | 10

Row | Sequence | gcPBM binding intensity (ln)
51 | TACGCACAAAAATATACACACACACCGATATATTTA [CACACA_site9213] | 7.15
52 | TCTTTTTTTTTTTTTTTTTTTTTTTATTTATTCATA [CACACA_negctrl_site1827] | 6.85
53 | AAAAAAAAATATATATATATATATATATAATAAAAA [CACACA_negctrl_site639] | 7.48
54 | AAAAAAAAAAAAAAAGCACACATATAAATATGAATA [CACACA_site8391] | 7.5
55 | ATTCTTTTTTTTTGGAAATGTATTTTTATGTTTTGT [TGCATGCA_negctrl_site426] | 6.73
56 | TTTGAATCCTTATATACACACATTATGTAATATTAT [CACACA_site561] | 7.1
57 | TTTTATGTTTATGTGGTGCATGTTTTGAAGAAAATA [GTGCAC_site9616] | 10.3
58 | ACACATACACATTAGGTGCATATATTTCAATATTAC [GTGCAC_site9423] | 10.3
59 | TGTGCATAATTTTGTGCACACCACGCTAATAATTTT [CACACA_site2915] | 10.9
60 | TTATATAAAGAATGTACACACAGAAATGCACAGACA [CACACA_site5288] | 8.26
61 | AGGTAGAAAAAAGACACACACATTATGTATATATAT [CACACA_site377] | 7.6
62 | TTATCATTTGCCATTGTGCACTTATATGCTCACATT | 10.2
63 | TTTATTTTATCATTTGCACACGCACGCCCACATAAA [CACACA_site353] | 7.85
64 | TTATTTTAATTTTTGGTGCATATTCAAGTGTACCTT [GTGCAC_site9791] | 9.68
65 | GTATAGTACAAATAAGTGCATATAAAAGAAATACAG | 8.56
66 | ATTTTGATGATGTATGCACACATTGAAAATGAGAAA [CACACA_site2916] | 9.12
67 | CACATAAAATAAGGTGCATGCAAACGAGAAAATAAA [TGCATGCA_site75] | 11
68 | TACTTATTTGATTGGGTGCATATATATAGTATGTAT [GTGCAC_site9845] | 10.6
69 | ACTCTATACATCTAATGTACATGGAAAAAAAAATTC [XGTACX_site733] | 7.28
70 | TATTTATAAATATGTGTGCACAATTTATTTTATAAT | 9.67
71 | TTTATATACACACAGAAGAACAGAAATATTATATAT [TGCATGCA_negctrl_site483] | 7.2
72 | ATATATATATAGTGCACACTTAAGAATATAAAGAGG [CACACA_site1151] | 10.1
73 | AAATATTACATTTGTTAAATAATATGTTATACATAA [XGTACX_negctrl_site484] | 6.96
74 | TATAATATAATATATGCACACAAATATGTATATATG [CACACA_site8664] | 7.15
75 | CACACAGGTAAAAAGGTGCAGTTGAAATATTCCTCA [GTGCAC_site9730] | 11.1

Row | Sequence | gcPBM binding intensity (ln)
76 | TTTTGTTATTTTTCAGTGCAATATGATAATAATATA | 7.72
77 | TTTTTCATTTAGCTTTTACACACTATATATTATTGA [CACACA_site7888] | 7.16
78 | GAAAGAAATAAAGGTGGTACATAAATAAAAACTAAG [XGTACX_site4826] | 7.38
79 | TTATTTTAATAACCTACACACATTTTGTATATTTTA [CACACA_site4000] | 6.81
80 | AAAATGGTTTATAAATGTACATATATTATATATAAC [XGTACX_site7959] | 7.03
81 | CGGCTATTTCTATATACATGCATTTAAAAAAAAAAT [TGCATGCA_site354] | 7.27
82 | GCTGAAAGGATAAAGGTGCATATTTTTTAAAAAATT [GTGCAC_site9487] | 11.2
83 | GGAAAATTATCAATAGCATGCAAAATGTGAATATTA [TGCATGCA_site901] | 6.83
84 | AAAATGAACAGACACACACACATATTTATATTTATA [CACACA_site7182] | 6.96
85 | CTAAAAATCTTTTGTTGTACTTTTAGATAATCAGGA [XGTACX_site3968] | 7.06
86 | GTAATAAGAATTATAGTGCAATGTAATACATTTATA | 7.97
87 | ATTATATATATTTATGCACACAAAATATATTATATA [CACACA_site9244] | 7.56
88 | TATGAATGGTTAAGTACACACATATTAAGATATGTA [CACACA_site5852] | 6.99
89 | CTTCTTATTTTCTAATGTACGTACAAATCATTTATA [XGTACX_site2176] | 8
90 | GGATAAGAGGCATATACACACAATTTAAAAAAATAA [CACACA_site4657] | 7.15
91 | TATAACTTTTTTATTACACACCTATGCAATATTATA [CACACA_site6570] | 7
92 | AAATGTTGAAATGATACACACATATATATATATATA [CACACA_site2517] | 9.59
93 | TATATATATATATGAGTGCATATGTGTAATATAAAA | 9.27
94 | GCATTATTATATATTTGTACATATTTTTTTTTAAAA [XGTACX_site5436] | 7.3
95 | ATATATATAGAAATATGTACGAAAAAAATATCACAT [XGTACX_site746] | 7.63
96 | TATATATATATGTGCACACATATATAATATGTATAA [CACACA_site715] | 9.37
97 | CATAACATAAAATAGGTGCACAAAAATTGTAATTGA | 11.2
98 | TTCATTAAAATTATTACACACAGTTCTTCAACCAAA [CACACA_site3504] | 6.84
99 | TATGATACATAAATATGTACGTATAATATATATTTA [XGTACX_site7002] | 6.96
100 | GCAAGGTCCACACTGGTGCATTAAAAATAAAATATA [GTGCAC_site9956] | 10.4
